Source: PubChem BioAssay AID652017 (The Scripps Research Institute Molecular Screening Center, 2013)
In all, about 370,000 compounds went through this assay and about 3,800 (1%) were called active. Cut-off read from the data, not from the text of the source: active = activation above about 7.8%; inactive = the rest. Many of the other results were omitted from the sample, so actives are more common in it than they were.

Experiment: SMARCA2 (BRM) function activators, primary screen, cell-based, luminescence, high throughput (AID 652017);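 note: 0% = vehicle wells and 100% = reference activator wells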
Conditions: MG213 cells, MMTV-luciferase reporter, dexamethasone, overnight; at 9.1 µM; active compounds read high

SMILES | activation
CC1CCCCC1NC(=O)CCS(=O)(=O)c1ccc2c(c1)NC(=O)CO2 (stereo unspecified) | -2.77% (inactive)
O=C(CSc1nnc(-c2cccc(Cl)c2)n1Cc1ccco1)Nc1ccc(OCc2ccccc2)cc1 | -5.35% (inactive)
C#CCCN([C@H](C(=O)OC)C(C)C)S(=O)(=O)c1ccc(F)cc1Br | 0.37% (inactive)
Cc1nc(N)sc1N=Nc1c(C)n(C)n(-c2ccccc2)c1=O | -4.59% (inactive)
COc1cccc(CNC(=O)[C@H]2CCCN2C(=O)[C@H]2CCCN2C(=O)C2CCCCC2)c1 | -3.87% (inactive)
COC(=O)C[C@@H]1CC[C@@H]2[C@@H](COc3ccc(NC(=O)Nc4ccc(F)c(F)c4)cc3C(=O)N2C)O1 | -2.75% (inactive)
CC(C)CCNC(=O)c1ccc2c(Cl)c3c(nc2c1)CCC3 | 10.7% (active)
N#CCC[C@H]1CC[C@]2(CCCN(Cc3ccc(Cl)cc3)C2)O1 | -3.04% (inactive)
COc1ccc(S(=O)(=O)Nc2ccc3c(c2)C(=O)N([C@H](C)CO)C[C@H](C)[C@@H](CN(C)C)OCCCC[C@H](C)O3)cc1 | -4.35% (inactive)
C=CCN1[C@H](CC(C)C)COc2cccc(N3CCCC3)c2S1(=O)=O | -1.47% (inactive)
O=C(Nc1ccc2nccnc2c1)c1ccco1 | 9.43% (active)
Cc1ccccc1C1=N/C(=C/c2cccnc2)C(=O)O1 | 10.3% (active)
O=C(Cn1ncc2c3ccccc3n(Cc3ccccc3)c2c1=O)NCc1ccccn1 | -0.48% (inactive)
CC(C)CCC(C)NC(=O)c1ccc2nccnc2c1 (stereo unspecified) | 0.02% (inactive)
COc1cccc(C(=O)NNS(=O)(=O)c2ccc(F)cc2)c1 | -0.53% (inactive)
COC(=O)[C@H](CC(C)C)NS(=O)(=O)c1c(F)cccc1F | -3.1% (inactive)
COc1ccc(C(=O)CSc2nnc(-c3cnccn3)n2-c2ccc(C)cc2)cc1 | -2.56% (inactive)
C/C(=N\NC(=S)NCc1ccccc1)C1CCCCC1 | 1.15% (inactive)
COc1ccc(NC(=O)C(C)SCc2ccccc2)cc1 (stereo unspecified) | -0.97% (inactive)
CN1CCN(CCCNC(=O)c2ccc(/C=C3\Oc4ccccc4N(Cc4ccc(Cl)cc4)C3=O)cc2)CC1 | 10.6% (active)
CC1=CC(=O)C=CC1(C)C(Cl)(Cl)Cl (stereo unspecified) | -0.07% (inactive)
O=C(CSc1nnc(-c2ccccc2)n1Cc1ccco1)Nc1ccccc1-c1ccccc1 | -7.03% (inactive)
COc1ccc([C@H]2OC(=O)C[C@H]2C(=O)N2CCN(c3ccccc3F)CC2)cc1OC | -3.16% (inactive)

SMILES | activation
CCCn1nc(C(=O)Nc2ccc3nc(C)sc3c2)c2ccccc2c1=O | 11.4% (active)
Cc1ccc(-c2nnc(SCC(=O)Nc3ccc(Oc4ccccc4)cc3)n2Cc2ccco2)cc1 | -4.83% (inactive)
CC(=O)c1sc(NC(=O)c2ccc(C)cc2)nc1C | 9.69% (active)
Cc1ccc(OCCCCc2c(C)n[nH]c2C)cc1 | -4.25% (inactive)
O=C(OC12CC3CC(CC(C3)C1)C2)c1ccc(NCc2cc(O)ccc2O)cc1 | -10.6% (inactive)
O=C1Oc2ccccc2C(=O)/C1=C/c1ccccc1O | 1.29% (inactive)
C=CCN1C(=O)[C@@H](CC(=O)NCCCCc2ccccc2)[C@]2(C(=O)OCC)CCCCC/C=C/12 | -5.79% (inactive)
C[C@]1(C(=O)NCCc2c[nH]c3ccccc23)C=C[C@@H](Cc2ccccc2)N1C(=O)c1ccccc1 | 1.41% (inactive)
CC(=O)Nc1cc(-c2cccc(CO)c2)cn2c(-c3cccc(C(F)(F)F)c3)cnc12 | -2.27% (inactive)
COc1cccc(CSc2nnc(-c3cccnc3)n2Cc2ccccc2)c1 | -3.94% (inactive)
CSc1nnc(SCc2nc3sc(C(=O)O)c(C)c3c(=O)[nH]2)s1 | -1.68% (inactive)
O=S1(=O)c2c(NCc3ccco3)cccc2Oc2ccccc2CN1Cc1cn(Cc2cccc(C(F)(F)F)c2)nn1 | -3.67% (inactive)
CCC(C)N(C)C1CCN(C(=S)Nc2ccc(OC)cc2)CC1 (stereo unspecified) | 8.91% (active)
Cc1ccc(-n2c(SCC(=O)Nc3cccc4ccccc34)nnc2-c2ccco2)cc1 | -1.08% (inactive)
CCOC(=O)C(=O)N(Cc1ccccc1)c1ccccc1C(=O)Nc1cc(OC)ccc1OC | -5.19% (inactive)
O=C(O)c1ccc(COc2c(F)c(F)cc(F)c2F)o1 | 8.75% (active)
CN1[C@H](Cc2ccccc2)COc2cccc(N3CCSCC3)c2S1(=O)=O | 0.97% (inactive)
COc1ccc(C(CNC(=O)c2ccc(S(=O)(=O)Nc3ccccc3F)cc2)N(C)C)cc1 (stereo unspecified) | 8.4% (active)
COc1ccc(-c2cc(C(F)(F)F)nc(S(C)(=O)=O)n2)cc1OC | -11.1% (inactive)
Cc1ccc(S(=O)(=O)N2CCC(C(=O)N3CCCCCCC3)CC2)cc1 | -3.84% (inactive)
O=C(C1CCC1)N1CCN(S(=O)(=O)c2ccc([N+](=O)[O-])cc2)CC1 | 9.83% (active)
C=CCN1C(=O)[C@H](CC(=O)N2CCN(C(=O)OCC)CC2)[C@@]2(C(=O)OCC)CCCC=C12 | -0.21% (inactive)
CCOC(=O)c1csc(NC(=O)C2CCCN(S(=O)(=O)c3ccc(Cl)s3)C2)n1 (stereo unspecified) | -3.75% (inactive)

SMILES | activation
CC1Cc2ccccc2N1C(=O)CSc1nc2ccccc2o1 (stereo unspecified) | 1.43% (inactive)
CCOc1cccc2c1OC1(CCCCC1)N1N=C(c3cccnc3)CC21 (stereo unspecified) | 8% (active)
COc1ccc(CN2CCOC2=O)cc1OC | -2.13% (inactive)
COc1ccc(CCN2C(=O)CC(N3CCC(C(N)=O)CC3)C2=O)cc1OC (stereo unspecified) | -1.41% (inactive)
CCN(CC)CCNC(=O)c1sc2ncn(CC(=O)Nc3ccc(C)c(Cl)c3)c(=O)c2c1C | 7.84% (active)
C=CCN(C(=O)[C@@H](CCCC)[C@@H](O)c1ccc(Cl)cc1)c1ccccc1 | -3.35% (inactive)
Cc1cccc(NC(=O)C[C@H]2CC[C@H]3[C@@H](COc4ccc(NC(=O)Nc5ccccc5)cc4C(=O)N3C)O2)c1 | 2.72% (inactive)
Cc1nn(C(C)(C)C)c(OC(=O)CC(C)C)c1S(=O)(=O)c1ccccc1 | -0.75% (inactive)
CCC(CO)Nc1cccc2c1S(=O)(=O)N(Cc1cn(Cc3ccccc3C(F)(F)F)nn1)Cc1ccccc1O2 (stereo unspecified) | -1.93% (inactive)
O=C(Nc1ccc2c(c1)[C@@H]1C[C@@H](CC(=O)N3CCCCC3)O[C@@H](CO)[C@@H]1O2)NC1CCCCC1 | -1.84% (inactive)
Cc1c(NC(=O)CSc2cccc3cccnc23)c(=O)n(-c2ccccc2)n1C | 8.2% (active)
O=C(CCNS(=O)(=O)c1ccccc1)NCCCc1ccccc1 | -1.66% (inactive)
COC(=O)c1ccccc1-n1cc(COC(=O)NCCc2ccccc2)nn1 | -2.76% (inactive)
COc1ccc(OC)c(NC(=O)c2cccc(S(=O)(=O)N3CCN(C(C)=O)CC3)c2)c1 | -1.12% (inactive)
Cn1c2ccc(F)cc2c2nnc(NN)nc21 | 11.8% (active)
COc1ccc(C(=O)NCC[N+](C)(C)C)cc1 | -4.72% (inactive)
C[C@H](NC(=O)c1ccccc1Cl)C(=O)OCCOc1cccc(Cl)c1 | -0.67% (inactive)
CN(C)CCNC(=O)c1ccc(Cl)c2cc3ccccc3nc12 | 56.5% (active)
COc1ccc(-n2c(SC)nc(O)cc2=O)cc1 | -1.4% (inactive)
Cn1c(=O)c2c(nc(N/N=C/c3cccs3)n2Cc2ccc(Br)cc2)n(C)c1=O | -0.25% (inactive)
Cc1nnc(NC(=O)CSc2nccn2-c2cccc(C)c2C)s1 | -0.75% (inactive)
O=S1(=O)c2c(cccc2N2CCCCC2)O[C@H](COCc2ccccc2)CN1C1CC1 | -5.02% (inactive)
CCC(=O)c1c[nH]c(C(=O)NCC2CCCO2)c1 (stereo unspecified) | 1.33% (inactive)

SMILES | activation
COC1=C[C@H](C(=O)NCCNC(C)=O)[C@H](C)[C@@H](c2ccccc2)CC1=O | -1.73% (inactive)
COC(=O)[C@H](C(C)C)N1CCc2nnn(Cc3ccc(C)cc3)c2-c2ccccc2S1(=O)=O | -3.89% (inactive)
CCOC(=O)c1sc(/N=C/Nc2nc(C)c(C(=O)OCC)s2)nc1C | -0.22% (inactive)
O=C(CSc1nnc(-c2ccccn2)n1-c1ccccc1)Nc1ccc2cn[nH]c2c1 | 0.38% (inactive)
O=C1Cc2cc(S(=O)(=O)Nc3cccc(F)c3)ccc2N1 | 9.16% (active)
O=S1(=O)c2ccc(Br)cc2OC[C@@H](Cc2ccccc2)N1Cc1cn(Cc2ccco2)nn1 | -0.61% (inactive)
COc1ccc(CCNC(=O)CSc2nc3c([nH]2)c(=O)n(C)c(=O)n3C)cc1 | -2.8% (inactive)
Cn1c(SCC(=O)c2cccs2)nnc1-c1ccco1 | 2.45% (inactive)
COC(=O)C[C@@H]1CC[C@H]2[C@@H](COc3ccc(NS(=O)(=O)CC(F)(F)F)cc3C(=O)N2C)O1 | -3.47% (inactive)
COc1cc(CNCc2ccc(OC)c3ccccc23)cc(OC)c1OC | -2.64% (inactive)
COc1ccc(CSc2nnc(-c3cccc(C)c3)n2C)cc1 | -2.04% (inactive)
CCCN1C(=O)C(Cc2nc3ccccc3c(=O)n2-c2ccccc2)c2cc(C)ccc21 (stereo unspecified) | 8.92% (active)
CCc1ccccc1NC(=O)CSc1nnc(-c2cccs2)o1 | 5.4% (inactive)
CC(C)CNS(=O)(=O)CC1NCCc2ccccc21 (stereo unspecified) | -3.17% (inactive)
Cc1ccnc(-n2sc3ccccc3c2=O)n1 | 1.96% (inactive)
COCC(C)n1c(SCc2ccc(C(=O)OC)o2)nc2ccccc2c1=O (stereo unspecified) | 9.35% (active)
CC(C)CNc1cccc2c1S(=O)(=O)N(Cc1cn(Cc3ccc(Cl)cc3)nn1)Cc1ccccc1O2 | 0.35% (inactive)
Clc1ccc(C(Cn2ccnc2)OCc2ccsc2Cl)c(Cl)c1 (stereo unspecified) | -7.85% (inactive)
COC(=O)C1C(=O)c2c([nH]c(C(=O)OCCSC)c2C)CC1C (stereo unspecified) | 15.2% (active)
CCOC(=O)CCCNC(=O)COC(=O)c1cc(Br)c(Br)s1 | -1.12% (inactive)
CC1CN(Cc2ccco2)C(=S)N(c2ccccc2)C1=O (stereo unspecified) | -1.86% (inactive)
C/C(=N\c1nc2ccccc2n1C)c1cc(Cl)ccc1O | 0.8% (inactive)
